PubChem BioAssay AID463173 (ICCB-Longwood Screening Facility, Harvard Medical School, 2010)
About 1,700 (3.3%) of roughly 52,000 compounds were called active. Only a selection was taken, and actives are over-represented in it overall. Unmarked numbers belong to inactive results. Cut-off read from the data, not from the text of the source: active = survival mostly below about 52% (no sharp cut-off); inactive = mostly above about 56%.

What follows are compounds tested on Wild type (assay: growth inhibition of S. aureus wild type versus tarO mutant, primary screen, teichoic acid synthesis inhibitors, RN4220, OD600 (AID 463173)). Conditions: S. aureus RN4220 wild type/DeltatarO growth, OD600, 18 h, stronger effect = lower value, screened at 18.75 µg/mL (by protocol).
Compound `Cc1ccc(Cl)cc1N1CCN(C(c2ccc(F)cc2)c2nnc(-c3ccccc3)o2)CC1` (stereo not drawn) has a survival of 50%. In the case of `CCOc1ccc(NC(=O)/C(C#N)=C\c2cc(C)n(C)c2C)cc1`, the survival was 103%. In the case of `O=c1c2ccccc2n(Cc2ccccc2Cl)c(=O)n1CCc1ccccc1`, the survival was 15% (active). In the case of `NC(=O)CSc1nnc(COc2ccccc2)n1C1CCCCC1`, the survival was 110%. With `COc1cc(NC(=O)CC2C(=O)N(c3cccc(C)c3)C(=O)N2Cc2cccs2)cc(OC)c1` (stereo not drawn) the survival was 53%. Compound `CCOC(=O)c1sc2cccc(F)c2c1S(=O)(=O)NCc1ccccc1Cl` has a survival of 130%. Compound `COc1ccc(C2C=C(c3ccc(Cl)c(Cl)c3)Nc3ncnn32)cc1` (stereo not drawn) has a survival of 26%. For `Cc1c(CCC(=O)N2CCCCC2)c(=O)oc2cc3occ(C(C)(C)C)c3cc12`, the survival was 74%. `CN1C(N)=NC(=O)C1(CO)CO` was tested, and the survival was 104%. Compound `CCc1ccc(NCc2cc3ccc(OC)cc3n(CC(=O)Nc3ccccc3C)c2=O)cc1` has a survival of 84%. `CCC1Oc2ccccc2N(CC(=O)NCc2ccc(C)cc2)C1=O` (stereo not drawn) gave a survival of 77%. In the case of `CCCCNc1nc2c(S(=O)(=O)c3ccc(Cl)cc3)nnn2c2ccsc12`, the survival was 89%. In the case of `COc1ccc(CCNc2nccn(-c3ccc(C)c(C)c3)c2=O)cc1OC`, the survival was 83%. For `COc1ccc(-c2nc(CSCC(=O)NCCc3ccc(C)cc3)c(C)o2)cc1OC`, the survival was 72%. With `Cc1ccc(-n2c(=O)c3cccnc3n2CC(=O)Nc2ccc(Br)cc2)cc1C` the survival was 57%. Compound `Cc1cccc(OCC(=O)N(Cc2cccs2)c2ccc(Cl)cc2)c1C` has a survival of 79%. `Cc1nc(-c2ccccc2)sc1-c1ccc(SCC(=O)Nc2ccc(F)cc2F)nn1` was tested, and the survival was 30%. `Cc1ccc2oc(-c3ccc(NC(=O)c4cccc(F)c4)c(C)c3)nc2c1` gave a survival of 100%. `CC(=O)c1ccc(S(=O)(=O)N2CCn3cccc3C2c2ccc(F)c(F)c2)cc1` (stereo not drawn) showed a survival of 68%. With `CC(C)Cn1c(-c2ccccc2Cl)nc2ccccc21` the survival was 26% (active). Compound `CCOc1ccc(CNC(=O)c2cnc3sc(N(CC)CC)nn3c2=O)cc1` has a survival of 75%. `Cc1ccc(OCC(=O)Nc2ccc3nc(SCCOc4ccccc4)sc3c2)cc1` was tested, and the survival was 99%. `Cc1ccc(C)c(Cn2c(=O)cc(C)c3c(C)nn(C)c32)c1` showed a survival of 63%. Compound `Cc1cc(C)c(S(=O)(=O)N2CCN(Cc3nc4ccc(C)cc4o3)CC2)c(C)c1` has a survival of 73%. With `Cc1ccc2oc(-c3cc(NC(=O)c4ccco4)ccc3Cl)nc2c1` the survival was 1% (active). `Cc1ccc(CNC(=O)CN2C(=O)C3CCCCN3c3ccc(C(=O)N4CCCC4)cc32)cc1` (stereo not drawn) was tested, and the survival was 81%. Work on `Cc1nn(C(=O)c2cc3sc(Br)cc3[nH]2)c(C)c1C` yielded a survival of 97%. `Cc1cccc(C(=O)NCCc2nc3ccccc3n2CCC(C)C)c1` was tested, and the survival was 116%. For `CCN(C(=O)C(NS(=O)(=O)c1cccc2nsnc12)c1ccccc1)c1ccccc1` (stereo not drawn), the survival was 117%. `CC1CCN(C(=O)C(C)Sc2nc(-c3ccccc3)cc(C(F)(F)F)n2)CC1` (stereo not drawn) was tested, and the survival was -7% (active). Work on `O=C1NC(=O)C(Nc2cccc3ccccc23)S1` (stereo not drawn) yielded a survival of 104%. For `CCCCCOc1ccccc1Cn1c(=O)oc2ccc(C)cc21`, the survival was 15% (active). For `CC(C)(C)C1CCc2c(sc(NC(=O)CCC(=O)O)c2C(=O)Nc2ccccc2C(F)(F)F)C1` (stereo not drawn), the survival was 1% (active). Work on `COc1ccc(NC(=O)C2CCN(S(=O)(=O)c3c(C)noc3/C=C/c3ccco3)CC2)cc1` yielded a survival of 128%. With `O=C(c1ccccc1)C(C(=O)N1CCCCC1)n1ccccc1=O` (stereo not drawn) the survival was 113%. In the case of `CCN(CC)C(=O)c1sc2c(c1C)c(=O)n(-c1ccc(Cl)c(Cl)c1)c(=O)n2Cc1cc(=O)n2c(C)cccc2n1`, the survival was 0% (active). `Cc1noc(-c2ccc(-c3noc(-c4ccc(F)cc4)n3)cc2)n1` gave a survival of 64%. `CCN(C(=O)Cn1nc(Cc2ccncc2)c2ccccc2c1=O)c1ccc(OC)cc1` was tested, and the survival was 74%. Work on `C/C(=N\NC(=O)COc1ccccc1)C1C(=O)c2ccccc2C1=O` yielded a survival of 107%. Compound `CC1=C(C#N)c2nc(N)c(C#N)c(C)c2/C1=C\c1cccnc1` has a survival of 83%. With `CCc1ccc(NS(=O)(=O)c2ccc3[nH]cc(C(=O)NC4CCCC4)c(=O)c3c2)cc1` the survival was 9% (active). In the case of `CC1(c2ccc(Cl)cc2)CC(C)(C)N(C(=O)c2cccc(F)c2)c2ccccc21` (stereo not drawn), the survival was 7% (active). `Cc1cccc(-c2nc(SCC(=O)NCC3CCCO3)c3c(=O)n(C)c(=O)n(C)c3n2)c1` (stereo not drawn) showed a survival of 128%. Compound `N#Cc1ccccc1CN1C(=O)c2ccccc2Sc2ccc(C(=O)OCc3ccco3)cc21` has a survival of 85%. In the case of `COC(=O)c1ccc(Cl)cc1NC(=O)NC(C)c1c(-n2cccc2)sc(C)c1C` (stereo not drawn), the survival was 12% (active). Work on `COc1cccc(OC)c1C(=O)Nc1ccc(-c2nc3ncccc3o2)cc1` yielded a survival of 88%. `Cc1ccc(CNC(=O)CSc2c3c(nc4cc(Cl)ccc24)CCCC3)cc1` showed a survival of 83%. `COc1ccccc1C1c2c(-c3ccc(Cl)cc3)n[nH]c2C(=O)N1c1ccc(C)cc1` (stereo not drawn) gave a survival of 85%. Work on `COC(=O)COc1ccc(Oc2nc(NC(C)(C)C)nc(N(C)C)n2)nn1` yielded a survival of 85%. In the case of `CCC(CC)N1CCN(S(=O)(=O)c2ccc(NC(C)=O)cc2)CC1`, the survival was 113%. With `Cc1ccc(CN2C(=O)C(O)(CC(=O)c3ccc(C)cc3)c3ccccc32)cc1` (stereo not drawn) the survival was 66%. Work on `O=S(=O)(c1ccc2nc(Nc3cccc(F)c3)ccc2c1)N1CCCC1` yielded a survival of 75%. In the case of `CC1CCN(c2ccc(-c3cccc(NS(=O)(=O)c4ccc(Cl)s4)c3)nn2)CC1`, the survival was 71%. Work on `Cc1ccc(S(=O)Cc2nc(-c3ccc(C(=O)NCc4cccc(C)c4)cc3)oc2C)cc1` (stereo not drawn) yielded a survival of 99%. `CC(Sc1nc(=O)cc(N)n1CCc1ccccc1)C(=O)Nc1ccccc1C#N` (stereo not drawn) was tested, and the survival was 75%. For `CC(C)(C)C1CCc2c(sc(NC(=O)c3ccco3)c2C(=O)Nc2ccccc2Cl)C1` (stereo not drawn), the survival was 108%. For `Cc1cccc(-c2nc(CCNC(=O)Cc3ccc(F)cc3)cs2)c1`, the survival was 14% (active). In the case of `Cc1cccc(NC(=O)N2CCN(C(=O)c3nsc4ccccc34)CC2)c1C`, the survival was 72%. `CCn1c(C(=O)NCc2ccccc2C)cc2oc3ccccc3c21` showed a survival of 15%. With `O=C(c1ccccc1)n1nc(-c2ccccc2)nc1NCc1ccc(F)cc1` the survival was -4% (active). `Cc1ccc(-c2c(CN3CCN(c4cccc(C)c4)C(C)C3)csc2C)cc1` (stereo not drawn) was tested, and the survival was 90%. Compound `Cc1nc2sc(C(=O)NCc3ccc(Cl)cc3)c(NC(=O)c3ccccc3)c2c(C)c1C` has a survival of 86%. In the case of `COc1c(C)cccc1C(=O)Nc1ccc(Cl)c(-c2nc3cc(C)ccc3o2)c1`, the survival was -6% (active). With `Cc1ccc(NS(=O)(=O)c2ccc3[nH]c4c(c3c2)CCCCCC4)cc1` the survival was 71%. Work on `Cc1ccccc1C(=O)Nc1cccc(OCc2cc(=O)n3cccc(C)c3n2)c1` yielded a survival of 90%. For `COc1ccc(N2CCN(CC(O)COc3c(OC)cccc3OC)CC2)cc1` (stereo not drawn), the survival was 81%. Compound `CCc1nnc(NC(=O)c2cc(=O)c3cc(C)c(C)cc3o2)s1` has a survival of 74%. `Cc1oc2ncn(CC(C)C)c(=O)c2c1C(=O)NCCCN1CCCCC1` showed a survival of 73%. Work on `CCOc1ccc(NC(=O)CSc2nnc(-c3ccc(C)cc3)c(-c3ccc(C)cc3)n2)cc1` yielded a survival of 115%. Compound `CCNC(=O)c1cc2n(n1)CCCN(Cc1ccc(C)cc1)C2=O` has a survival of 22%. In the case of `Cc1ccc2nc(-c3ccc(F)cc3)c(NC(C)(C)CC(C)(C)C)n2c1`, the survival was 14% (active). With `Cc1ccc(CCNC(=O)c2cc3c(=O)n(C)c4ccccc4c3n2C)cc1` the survival was 80%. Compound `Cc1ccc(C)c(Cn2nc(C)n3c(cc4cc(C)ccc43)c2=O)c1` has a survival of 79%. For `Cc1ccc(-n2c(SCC(=O)O)nc3sc4c(c3c2=O)CCCC4)cc1`, the survival was 73%. For `COc1ccccc1NC(=O)CSc1nncn2c1cc1sccc12`, the survival was 96%. In the case of `Cc1cccc(NC(=O)Cn2nnc(C(=O)Nc3ccccc3Br)c2N)c1C`, the survival was 0% (active). For `CCc1ccc(C2c3c(-c4cc(C)ccc4O)n[nH]c3C(=O)N2CCO)cc1` (stereo not drawn), the survival was 78%. `CCOc1ccc(C(=O)Nc2cccc(C(=O)OCc3cc(=O)n4cc(C)sc4n3)c2)cc1` showed a survival of 81%. In the case of `Cc1cc(OCC(O)CN2CCN(c3cccc(Cl)c3)CC2)ccc1Cl` (stereo not drawn), the survival was 0% (active). `O=C(NCC12CC3CC(CC(C3)C1)C2)c1cc2nc(-c3ccccc3)cc(C(F)(F)F)n2n1` was tested, and the survival was -12% (active). `COC(=O)CCN(C(=O)C1CCN(S(=O)(=O)c2c(C)noc2/C=C/c2ccccc2F)CC1)c1ccccc1` gave a survival of 126%. Work on `Cc1ccc(C)c(N2CCN(C(=O)Cn3cnc4nc5c(cc4c3=O)CCCC5)CC2)c1` yielded a survival of 76%. Compound `O=C(Nc1cc(-c2nc3ccccc3o2)ccc1Cl)c1cccc2c(Cl)cccc12` has a survival of 64%. In the case of `COc1cccc(NCc2nnc3n2CCCCC3)c1`, the survival was 83%. Work on `CCc1ccccc1NC(=O)Cn1nnc(C(=O)Nc2ccc(OC)c(OC)c2)c1N` yielded a survival of 76%. With `COCCNC(=O)CCCn1c(SCC(=O)Nc2cccc(C)c2)nc2c(sc3ccccc32)c1=O` the survival was 86%. Work on `CC1CCN(C(=O)c2cc3n(n2)C(C(F)(F)F)CC(c2ccccc2)N3)C(C)C1` (stereo not drawn) yielded a survival of 123%. Work on `Cc1ccc(C(=O)N2CCC(C)CC2)cc1NC(=O)c1nsc2ccccc12` yielded a survival of 80%. With `CCOC(=O)c1c(-c2ccccc2)oc2ccc(NS(=O)(=O)c3ccc(OC)cc3)cc12` the survival was 66%. In the case of `CCN(CC)c1ncnc2c1cnn2-c1cc(Cl)ccc1C`, the survival was -6% (active). In the case of `COc1cc(C2Nc3c(C)cc(C)cc3-c3cc(C)nn32)cc(OC)c1O` (stereo not drawn), the survival was 97%. In the case of `COc1ccc(OC)c(NC(=O)C2=C(C)C(=O)OC23CCN(C(C)C)CC3)c1`, the survival was 0% (active). For `COc1ccc(Nc2nc(-c3ccccc3)c3cc(Br)ccc3n2)cc1`, the survival was 37%. Compound `CCCN1C(=O)C(O)(CC(=O)c2ccc(OC)c(OC)c2)c2ccccc21` (stereo not drawn) has a survival of 130%. Compound `CCOc1ccc(N2CC(c3nc4ccccc4n3CCC3CCCCC3)CC2=O)cc1` (stereo not drawn) has a survival of 29%. In the case of `COc1ccc(Cn2c(CO)cnc2SCc2ccc(F)cc2)cc1`, the survival was -1% (active). `CCOc1ccc(-c2nnc(SCC(=O)c3ccc(Br)cc3)n2-c2ccccc2)cc1` was tested, and the survival was 92%. `COc1cc(NC(=O)Cn2cc(S(=O)(=O)c3ccccc3)c(=O)c3ccccc32)cc(OC)c1` gave a survival of 78%.
